# Inconclusive results are not listed. Where a call stands in place of a potency, no number is given. Calls of active or inactive are those of the source. Unless noted, the call rests on the fitted dose curve; in most records, active means well fitted curve in the direction sought with a large enough effect in the repeat runs; inconclusive means weak or mixed curves; inactive means no such curve, though single readings can be large; an effect the other way counts as inactive or inconclusive. Where a SMILES comes first, the peptide text is derived from it. Bridges are numbered along the chain shown (N, C = ends). [ ]: non-standard residue; d: D form. hArg = N=C(N)NCCCC[C@H](N)C(=O)O; Mpa = O=C(O)CCS
# Tests used:
# [1] = target: Cytochrome P450 2C9 (Homo sapiens) (UniProt P11712); assay: Cytochrome P450 family 2 subfamily C member 9 (CYP2C9) small molecule antagonists: luciferase biochemical (cell-free) qHTS assay (AID 1645842); further: nearly all actives have a fitted effect of over 55% in size; further: potency means the concentration at half of the fitted maximal effect
# Method in brief: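 Luminescence, after 20 min with luciferin detection reagent, reflected CYP2C9 turnover during a 1 h NADPH-driven reaction at 37C. Enzyme-substrate mix contained 0.4% bovine serum albumin and was preincubated with compound 10 min at room temperature.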
# [2] = target: Cytochrome P450 3A4 (Homo sapiens) (UniProt P08684); assay: Cytochrome P450 family 3 subfamily A member 4 (CYP3A4) small molecule antagonists: luciferase qHTS assay (AID 1645841); further: nearly all actives have a fitted effect of over 45% in size
# Method in brief: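 P450-Glo CYP3A4 enzyme with proluciferin substrate was preincubated with DMSO-dissolved compounds for 10 min at room temperature. NADPH regeneration solution started a 1 h reaction. Detection reagent stopped it, and luminescence was read after 20 min.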
# [3] = Primary qHTS for inhibitors of nuclear receptor binding SET domain protein 2 (NSD2) in an isogenic RCH-ACV NSD2 p.E1099K mutant (9B) (AID 1645876; active means well fitted curve in the direction sought with a large enough effect; an effect the other way counts as inactive or inconclusive; further: nearly all actives have a fitted effect of over 70% in size)
# [4] = Primary qHTS for inhibitors of nuclear receptor binding SET domain protein 2 (NSD2) in an RCH-ACV wild type WT cells (2C) (AID 1645877; active means well fitted curve in the direction sought with a large enough effect; an effect the other way counts as inactive or inconclusive; further: nearly all actives have a fitted effect of over 70% in size)
# Cytochrome P450 3A4 (Homo sapiens), sequence (P08684 whole entry, looked up): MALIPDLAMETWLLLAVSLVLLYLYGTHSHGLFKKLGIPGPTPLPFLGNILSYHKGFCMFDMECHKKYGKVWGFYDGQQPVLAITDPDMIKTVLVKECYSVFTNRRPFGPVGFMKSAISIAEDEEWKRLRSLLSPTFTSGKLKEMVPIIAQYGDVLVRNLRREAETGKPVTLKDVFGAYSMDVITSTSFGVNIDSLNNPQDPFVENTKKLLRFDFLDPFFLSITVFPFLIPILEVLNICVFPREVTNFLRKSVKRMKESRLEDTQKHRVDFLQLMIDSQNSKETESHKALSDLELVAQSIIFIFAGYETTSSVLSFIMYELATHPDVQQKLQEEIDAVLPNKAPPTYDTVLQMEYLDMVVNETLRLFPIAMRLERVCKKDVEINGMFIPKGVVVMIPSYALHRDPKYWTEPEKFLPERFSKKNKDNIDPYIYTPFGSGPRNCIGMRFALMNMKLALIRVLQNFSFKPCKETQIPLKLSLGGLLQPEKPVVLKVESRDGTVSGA
# Cytochrome P450 2C9 (Homo sapiens), sequence (P11712 whole entry, looked up): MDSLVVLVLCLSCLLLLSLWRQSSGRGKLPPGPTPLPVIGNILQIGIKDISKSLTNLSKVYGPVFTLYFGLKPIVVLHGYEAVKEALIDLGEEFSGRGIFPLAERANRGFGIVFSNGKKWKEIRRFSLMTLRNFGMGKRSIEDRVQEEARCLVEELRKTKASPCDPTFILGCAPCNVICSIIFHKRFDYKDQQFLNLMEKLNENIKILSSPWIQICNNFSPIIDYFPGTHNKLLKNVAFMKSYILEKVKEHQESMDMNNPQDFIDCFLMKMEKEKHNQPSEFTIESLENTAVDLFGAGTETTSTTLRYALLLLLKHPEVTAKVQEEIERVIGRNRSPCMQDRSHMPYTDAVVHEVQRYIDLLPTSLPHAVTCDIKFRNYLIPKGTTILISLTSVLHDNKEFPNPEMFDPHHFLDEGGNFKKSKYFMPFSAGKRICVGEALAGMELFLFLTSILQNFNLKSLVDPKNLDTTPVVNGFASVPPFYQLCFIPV
smiles,measurement,setting,value
CCOc1ccccc1O[C@H](c1ccccc1)[C@H]1CNCCO1,Potency,[1],inactive
O=C(O)Cc1cn(-c2ccccc2)nc1-c1ccc(Cl)cc1,Potency,[1],4.36 µM (active)
CC(=O)SC[C@@H](Cc1ccccc1)C(=O)NCC(=O)OCc1ccccc1,Potency,[1],1.23 µM (active)
O=C(O)c1ccc[n+]([O-])c1,Potency,[1],inactive
COc1ccc(O)cc1,Potency,[1],inactive
O=C(CN1CCNCC1)NC1CCCCC1,outcome,[2],inactive
same,Potency,[1],inactive
same,Potency,[3],inactive
same,Potency,[4],inactive
NC(=O)[C@@H]1CSSCCC(=O)N[C@@H](CCCCN=C(N)N)C(=O)NCC(=O)N[C@@H](CC(=O)O)C(=O)N[C@@H](Cc2c[nH]c3ccccc23)C(=O)N2CCC[C@H]2C(=O)N1 ([Mpa][hArg]GDWPC-NH2; disulfide 1-7),Potency,[1],inactive
OCc1ccc(Cl)cc1Cl,outcome,[2],inactive
same,Potency,[1],inactive
same,Potency,[3],inactive
same,Potency,[4],inactive
Cc1c(C(=O)NCCO)[n+](=O)c2ccccc2n1[O-],outcome,[2],inactive
same,Potency,[1],inactive
same,Potency,[3],inactive
same,Potency,[4],inactive
CCN(CC)S(=O)(=O)c1ccc(C(=O)O)cc1,outcome,[2],inactive
same,Potency,[3],inactive
same,Potency,[4],inactive
CCN1CC(CCN2CCOCC2)C(c2ccccc2)(c2ccccc2)C1=O (centres undefined),Potency,[1],inactive
O=c1[nH]c2cc(C(F)(F)F)c(N3CCOCC3)cc2n(CP(=O)(O)O)c1=O,Potency,[1],inactive
CCN(CC)CC1CCCCN1CC(=O)N1c2ccccc2C(=O)Nc2cccnc21 (centres undefined),outcome,[2],inactive
NCc1ccc(S(N)(=O)=O)cc1,outcome,[2],inactive
CC(=O)N(CC(O)CN(C(C)=O)c1c(I)c(C(=O)NCC(O)CO)c(I)c(C(=O)NCC(O)CO)c1I)c1c(I)c(C(=O)NCC(O)CO)c(I)c(C(=O)NCC(O)CO)c1I (centres undefined),outcome,[2],inactive
same,Potency,[1],inactive
same,Potency,[3],inactive
same,Potency,[4],inactive

# — PubChem BioAssay (NCATS)
